Activity calls are given as the source filed them. The call rests on the fitted dose curve.
Target: Thyrotropin-releasing hormone receptor (Homo sapiens) (UniProt P34981)
Test: qHTS assay to identify small molecule agonists of the thyrotropin-releasing hormone receptor (TRHR) signaling pathway (AID 1346891)
Details: TRHR-HEK293 calcium fluorescence, agonist mode; series mostly up to 57.6 µM; activation: at the top concentration
Method in brief: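 Intracellular calcium rise, read as fluorescence every second for 3 min, served as the agonist signal in dye-loaded HEK293 cells expressing TRHR; each compound ran at 15 concentrations in triplicate.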
On the % scale 0 is the no-effect control and ±100 the full control effect.

Thyrotropin-releasing hormone receptor (Homo sapiens), sequence (P34981 whole entry, looked up): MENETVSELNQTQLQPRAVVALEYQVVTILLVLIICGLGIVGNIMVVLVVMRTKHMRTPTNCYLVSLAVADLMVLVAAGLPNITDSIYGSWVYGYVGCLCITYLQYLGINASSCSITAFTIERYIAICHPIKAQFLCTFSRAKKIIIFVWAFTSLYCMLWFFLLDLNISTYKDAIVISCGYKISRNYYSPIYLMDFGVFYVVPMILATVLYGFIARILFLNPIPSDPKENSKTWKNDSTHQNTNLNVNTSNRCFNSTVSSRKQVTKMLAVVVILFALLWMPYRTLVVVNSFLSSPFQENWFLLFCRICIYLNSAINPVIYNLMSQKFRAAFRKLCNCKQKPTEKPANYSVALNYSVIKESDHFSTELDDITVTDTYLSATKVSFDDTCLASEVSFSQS

Row | Compound | activation | outcome
1 | CC(C)(C)C(=O)Cl | -0.0425% (inactive) | –
2 | O=C1C2CC=CCC2C(=O)N1SC(Cl)(Cl)Cl (configuration not stated) | – | inactive
3 | O=C(Cl)C(Cl)Cl | -0.388% (inactive) | –
4 | C/C=C/CC#N | 0.0003% (inactive) | –
5 | S=C=S | -0.275% (inactive) | –
6 | O=C1CC(=O)NC(=O)N1 | -0.0868% (inactive) | –
7 | CCN(CCO)CCO | 0.384% (inactive) | –
8 | ClC1=C(Cl)C2(Cl)C(CBr)CC1(Cl)C2(Cl)Cl (configuration not stated) | – | inactive
9 | CCOC(=O)c1ncn2c1CN(C)C(=O)c1c(I)cccc1-2 | -0.143% [at 26.5 µM] (inactive) | –
10 | COc1ccccc1OC | -0.73% (inactive) | –
11 | c1cncc([C@@H]2CCCCN2)c1 | -0.0675% (inactive) | –
12 | CCOP(=S)(OCC)Oc1ccc(Cl)cc1Cl | -0.0104% (inactive) | –
13 | CC(Cc1ccccc1)NCCn1cnc2c1c(=O)n(C)c(=O)n2C (configuration not stated) | 0.535% (inactive) | –
14 | O=C(Cl)CCl | -0.117% (inactive) | –
15 | C=C1C[C@@H]2[C@H](CC[C@]3(C)C(=O)CC[C@@H]23)[C@@]2(C)C=CC(=O)C=C12 | -0.522% [at 26.5 µM] (inactive) | –
16 | N#CN | 0.0383% [at 150 µM] (inactive) | –

Row | Compound | activation | outcome
17 | CCN(CCO)CCn1c(Cc2ccccc2)nc2c1c(=O)n(C)c(=O)n2C | -0.135% [at 26.5 µM] (inactive) | –
18 | C=CC1(C)OC(=O)N(c2cc(Cl)cc(Cl)c2)C1=O (configuration not stated) | – | inactive
19 | O=C(Cl)C(Cl)(Cl)Cl | -0.0852% (inactive) | –
20 | CCOC(=O)C(Cl)Cc1cc(-n2nc(C)n(C(F)F)c2=O)c(F)cc1Cl (configuration not stated) | 0.676% (inactive) | –
21 | Cc1cc(OC(=O)N(C)C)nn1C(=O)N(C)C | -0.251% (inactive) | –
22 | O=C(O)c1c(Cl)ccc2cc(Cl)cnc12 | -0.166% (inactive) | –
23 | COP(=O)(OC)O/C(C)=C/C(=O)N(C)C | -0.209% (inactive) | –
24 | Cn1c(CCCC(=O)O)nc2cc(N(CCCl)CCCl)ccc21 | -0.162% [at 26.5 µM] (inactive) | –
25 | CS(=O)(=O)Cl | -0.245% (inactive) | –
26 | CCC(C(N)=O)N1CCCC1=O (configuration not stated) | -0.358% [at 26.5 µM] (inactive) | –
27 | CN(CCO)CCO | -0.0232% (inactive) | –
28 | NCCOS(=O)(=O)O | -0.218% (inactive) | –
29 | C=CCCC#N | -0.225% (inactive) | –
30 | O=C(NC(O)C(Cl)(Cl)Cl)NC(O)C(Cl)(Cl)Cl (configuration not stated) | -0.0799% [at 26.5 µM] (inactive) | –
31 | COc1cccc(C=O)c1 | -0.433% (inactive) | –
32 | CCC(C)C(C)(COC(N)=O)COC(N)=O (configuration not stated) | 0.568% [at 26.5 µM] (inactive) | –
